Screening data: PubChem, Broad Institute
An excerpt weighted towards active compounds, which were near 7.7% of everything screened.
Hedgehog inh: Hedgehog pathway signaling inhibitors, primary screen, luminescence, Shh-LIGHT2 cells, Gli-luciferase | Shh-LIGHT2 Gli-luciferase reporter, 30 h | hit rate 2.1% among 22,000 | inhibition, % (test concentration not listed);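 active means mean inhibition across valid replicates above about 65%, limit read from the data; inconclusive means mean under the limit, yet half or more replicates past it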;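 further: pathway switched on by Shh-conditioned medium diluted 1 in 25 in low serum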
NOMO-1 viab: NOMO-1 AML cell viability reduction, primary screen, STK33 inhibitor project, CellTiter-Glo luminescence; inhibition, % (concentration not given with the values); hit rate 7.5% among 37,000; NOMO-1 AML viability, 72 h; in the data active means inhibition above about 80%; inconclusive means no clear call, values can overlap the other calls
PD-1 reverse act: activators reversing PD-1 mediated T-cell inhibition, primary screen, luminescence, primary human CD4 T cells, PD-L1 beads; CellTiter-Glo 96 h; activation, % (concentration not given with the values); 29,000 tested, under 10 active; call rule not given here;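 further: 0% = median vehicle wells and 100% = positive control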
An asterisk follows results filed as active; u = inconclusive; x = no result given.

SMILES | Hedgehog inh | NOMO-1 viab | PD-1 reverse act
O=C(/C=C/CCc1ccccc1)CCc1ccccc1 | -3.1 | 121.3* | -3.4
CCc1ccc(OCC(=O)Nc2ccccc2-c2nc3ccccc3s2)cc1 | x | -18.7 | -1.0
COc1cccc(C(Nc2cc(C)ccn2)c2ccc3ccc(C)nc3c2O)c1 (configuration not stated) | x | 96.6* | -13.4
C[C@H](CO)N1C[C@H](C)[C@@H](CN(C)Cc2ccncc2)Oc2c(NC(=O)c3nc4ccccc4s3)cccc2C1=O | -25.2 | 73.7 | -4.6
Cc1cc(Br)ccc1NC(=O)Cn1nc(C)c([N+](=O)[O-])c1C | x | 6.7 | x
C[C@@H]1CN([C@H](C)CO)C(=O)Cc2cc(NS(=O)(=O)c3ccc(F)cc3)ccc2O[C@@H]1CN(C)Cc1ccc(C(=O)Nc2ccccc2N)cc1 | x | 90.7* | -2.1
O=c1cc(-c2ccc(O[C@@H]3O[C@H](CO)[C@@H](O)[C@H](O)[C@H]3O)cc2)oc2cc(O)cc(O)c12 | -23.4 | 14.5 | 1.4
CN(C)CC(O)Cn1c2ccc(Br)cc2c2cc(Br)ccc21 (configuration not stated) | u | 113.7* | x
CC(C)NC(=O)Nc1ccc2c(c1)CC(=O)N([C@H](C)CO)C[C@H](C)[C@H](CN(C)CC1CCCCC1)O2 | -13.9 | 34.7 | x
CC(Oc1ccc(Cl)cc1Cl)C(=O)Nc1cccc(NC(=O)c2ccc(Cl)cc2Cl)c1 (configuration not stated) | x | 17.3 | 1.0
COc1ccc(NC(=O)Nc2nn(Cc3c(F)cccc3Cl)cc2Cl)cc1OC | x | 26.5 | -1.2
O=C(COc1ccc(Cl)cc1)Nc1ccc(O)c(-c2nc3ccccc3o2)c1 | x | 98.1* | x
COc1cc(F)ccc1S(=O)(=O)NC1CC(C)(C)NC(C)(C)C1 | x | 12.9 | x
Cc1nc(SCC(=O)Nc2c(C)cccc2C)n[nH]1 | x | 10.0 | 1.4
O=C(COC(=O)c1ccc(N2C(=O)c3ccccc3C2=O)cc1)c1ccccc1 | -4.1 | 19.4 | 0.0
CCNc1cc(N)[n+](CC)c2n[nH]c(N)c12 | 4.7 | 105.8* | 0.3
Cc1ccccc1NC(=O)CSC1CC(=O)N(c2ccc(F)cc2)C1=O (configuration not stated) | x | -10.8 | x
Cc1cc(C(=O)Nc2cccc3c2O[C@H](CN(C)Cc2ccc(C(=O)Nc4ccccc4N)cc2)[C@@H](C)CN([C@@H](C)CO)C3=O)n(C)n1 | x | u | 1.3
CCCCN1C(=O)C(O)(CC(=O)c2ccccn2)c2ccccc21 (configuration not stated) | x | 125.4* | -1.4
COc1cc(C(=O)OCc2ccc(-c3cccc(Cl)c3Cl)o2)cc(OC)c1OC | x | -21.2 | 1.4
C[C@@H]1CN([C@@H](C)CO)C(=O)Cc2cc(NC(=O)CCCCCC(=O)Nc3ccccc3N)ccc2O[C@@H]1CN(C)Cc1ccc(-c2ccccc2)cc1 | x | 141.7* | 0.5
CCCC(=O)c1ccc(OCc2nc3ccccc3[nH]2)cc1 | x | 39.8 | x
C[C@H](CO)N1C[C@H](C)[C@H](CN(C)Cc2ccc(Cl)c(Cl)c2)Oc2ccc(NC(=O)Nc3ccc(F)cc3)cc2C1=O | x | -11.3 | 0.6
CN1CCN(c2ccccc2NC(=O)COc2ccc([N+](=O)[O-])cc2)CC1 | x | -10.3 | 1.5
N#Cc1c(NC(=O)CSc2ncccn2)sc2c1CCCC2 | x | 27.0 | -0.6
SMILES | Hedgehog inh | NOMO-1 viab | PD-1 reverse act
CC(=O)NC(c1ccccc1)c1ccccc1 | -38.2 | 27.1 | 1.0
NC(=O)CN1C(=O)C(O)(CC(=O)c2cccnc2)c2ccccc21 (configuration not stated) | x | -6.9 | 7.7
COc1ccc(CN2C(=O)C(O)(CC(=O)c3ccc4ccccc4c3)c3ccccc32)cc1OC (configuration not stated) | x | 61.2 | x
CC1(C)C=Cc2c(cc3occ(-c4ccc5c(c4)OCO5)c(=O)c3c2O)O1 | 55.9 | 47.1 | x
C[C@@H]1CN([C@H](C)CO)C(=O)Cc2cc(NS(=O)(=O)c3ccc(F)cc3)ccc2O[C@H]1CN(C)Cc1ccc(Oc2ccccc2)cc1 | 49.8 | 126.5* | -8.8
C[C@@H]1CN([C@@H](C)CO)C(=O)Cc2cc(N(C)C)ccc2O[C@@H]1CN(C)Cc1ccc(Cl)c(Cl)c1 | -23.1 | 126.9* | -8.1
COc1c(O)cc2c(c1O)C(=O)OC(C)C2O (configuration not stated) | -14.0 | 12.4 | 0.1
